Results on 51 molecules are retold here after ChEMBL document CHEMBL3988442, “University of Dundee, Small-Polar-MMV Screening Library” (2021).

In all, about 69,000 compounds went through this assay and about 1,000 (1.4%) showed an effect of 50% or more. Many of the other results were omitted from the sample, so strong results are more common in it than they were.

This assay relates to Leishmania donovani. As to the kind of experiment: Leishmania intramacrophage assay. The class given is functional, organism-based. On the set-up: scale not given: in the data most compounds retested in dose-response had high values.

On to `c1cncc(-c2ccnn2CN2CCOCC2)c1`, for which, where the note is “30.3 µM, […]”, the “Percent Effect” value is reported as -9.601%. As for `c1cncc(-c2ccnn2CN2CCC3(CC2)OCCO3)c1`, the “Percent Effect” value (30.3 µM, […]) turned out to be 24.88%. On the same count and under the same terms, next, `CC(C)(C)CCN1CCN(Cn2nccc2-c2cccnc2)CC1`: 14.91%.

Regarding `c1cnc(N2CCN(Cn3nccc3-c3cccnc3)CC2)nc1`, where the note is “30.3 µM, […]”, the “Percent Effect” value is given as 61.02%. The same measure, in the same setting: next, `Clc1ccc(CN2CCN(Cn3nccc3-c3cccnc3)CC2)s1`: 56.59%; `CC(C)(C)C(=O)N1CCN(Cn2nccc2-c2cccnc2)CC1`: 7.096%. On the same count and under the same terms, under `COc1ccc(CC2CN(C(=O)c3ocnc3C)CCO2)cc1` (stereo unspecified) stands -6.657%. In the case of `N#Cc1ccccc1C(=O)N1C[C@H](CO)C[C@H](CN2CCCC2)C1`, the “Percent Effect” value (30 µM, 30.03 µM) is 18.98%.

For `Cc1nc2ccnn2c(C)c1CCC(=O)N1CCN(CCO)CC1`, where the note is “30 µM”, the “Percent Effect” value was found to be 14.29%. For the molecule `CC(=O)N1CCCC(c2ccc(Cc3ccccc3)cn2)C1` (stereo unspecified), for the setting “30.3 µM, […]”, the “Percent Effect” value was -26.06%. Same read-out and setting: under `Cc1nc(CN2CCO[C@H]3CN(C(=O)c4cscn4)C[C@H]32)cs1` stands 38.15%. For `Cc1ccsc1CN1CCc2nc3ccsc3c(=O)n2CC1.Cl`, where the note is “30.3 µM, […]”, the “Percent Effect” value is listed as 14.2%. For `CC(C)Cc1ncc2c(n1)CN(c1cc(NCCO)nc(N)n1)C2`, the “Percent Effect” value (30.3 µM, […]) is on record as 22.17%. The same measure, in the same setting: next, `COc1ccc2[nH]c3c(c2c1)CN(c1cc(NCCO)nc(N)n1)CC3`: 13.82%. Consider `Nc1nc(NCCO)cc(N2CCc3c([nH]c4ccccc34)C2)n1`, for which the “Percent Effect” value (30.3 µM, […]) is 50.32%. On the same count and under the same terms, next, `CC(=O)N1CCO[C@@H]2CN(Cc3ccccc3F)C[C@@H]2C1.O=C(O)C(F)(F)F`: 6.292%; `O=C(NCc1cccs1)C1CNCC12CCOCC2.O=C(O)C(F)(F)F` (stereo unspecified): 12.59%. The same measure, in the same setting: under `CN(Cc1csc2ccccc12)C(=O)NC1CCS(=O)(=O)C1` (stereo unspecified) stands 11.38%; under `CC(C)CN1CCC(NC(=O)N(C)Cc2csc3ccccc23)CC1`, 39.03%.

With `CCN1CCC(NC(=O)N(C)Cc2csc3ccccc23)CC1`, the “Percent Effect” value (30.3 µM, […]) is 82.94%. Take `COc1ccc(CCC(=O)Nc2cccnc2N2CCCC2)cc1Br`: for the setting “30 µM, 30.03 µM”, the “Percent Effect” value turned out to be 33.61%.

On to `Cc1ccc(CNC(=O)CN2CCOC(Cn3cncn3)C2)s1` (stereo unspecified), for which the “Percent Effect” value (30 µM) stood at 21.75%. For the molecule `Cc1nc(Nc2nnc(C)s2)cc(C2CCCN2c2ccncn2)n1` (stereo unspecified), the “Percent Effect” value (30.3 µM, […]) was -2.613%.

Take `CCC(NC(=O)C(C)(C)C)c1ccccc1C` (stereo unspecified): the “Percent Effect” value (30.3 µM, […]) is reported as -8.319%. On the same count and under the same terms, under `CC(=O)N1CCN(C(=O)NC(C)C)CC2(CC(=O)N(C)C2)C1` (stereo unspecified) stands 6.648%; under `CC(C)CC(=O)N1CCN(C(=O)NC(C)C)CC2(CC(=O)N(C)C2)C1` (stereo unspecified), -8.176%.

On to `COCC(=O)N1CCN(C(=O)NC(C)C)CC2(CC(=O)N(C)C2)C1` (stereo unspecified), for which the “Percent Effect” value (30.3 µM, […]) is reported as 56.1%. In the case of `CCc1cnc(CN(C)C2CCN(CCCNS(C)(=O)=O)C2)o1` (stereo unspecified), the “Percent Effect” value (30.3 µM, […]) amounted to 8.531%.

On to `c1csc(CCC2CCCCN2Cc2noc(C3CC3)n2)c1` (stereo unspecified), for which the “Percent Effect” value (30.3 µM, […]) is -14.11%. `CCC1CCCCCN1C(=O)c1ccc(N2CCC(O)CC2)cc1` (stereo unspecified): the “Percent Effect” value (30.3 µM, […]) turned out to be 32.16%. For `CCN1CCC2(CC1)OCCN2C(=O)c1cc(Cl)c(OC)c(Cl)c1.Cl`, the “Percent Effect” value (30.3 µM, […]) came to 18.32%.

With `CCCOc1c(Cl)cc(C(=O)N2CCOC23CCN(C)CC3)cc1Cl`, the “Percent Effect” value (30.3 µM, […]) is listed as 88.42%. The same measure, in the same setting: under `CCN1CCC2(CC1)OCCN2C(=O)c1ccc(OC)c(Cl)c1.Cl` stands 22.75%; under `O=C(c1nc(N2CCCC2)ncc1Cl)N1CCN(Cc2ccsc2)CC1`, 1.991%; under `CNC(=O)N1CC[C@@H]2CN(Cc3cccc(OC)c3)S(=O)(=O)[C@@H]2CC1`, 61.69%. `CSCCC1c2nc[nH]c2CCN1Cc1cc(Cl)ccc1O` (stereo unspecified): the “Percent Effect” value (30 µM, 30.03 µM) is on record as 8.861%. On to `O=C(Cc1cccs1)NC1CCN(c2cccc(F)c2)CC1`, for which the “Percent Effect” value (30 µM, 30.03 µM) is 26.53%. Regarding `CC(C)Oc1ncccc1CNC(=O)NC(C)c1cccs1` (stereo unspecified), under “30.3 µM, […]”, the “Percent Effect” value came out at 19.58%. Turning to `CCC(CNC(=O)c1nc(=O)[nH][nH]1)Oc1cccc(C(F)(F)F)c1` (stereo unspecified), the “Percent Effect” value (30.3 µM, […]) is 11.69%. Same read-out and setting: next, `Cc1ccccc1C(CNc1ncnc2c1CCNC2)N(C)C` (stereo unspecified): -14.27%; `COc1cccc(Nc2nc(C3CCCNC3)c3ccccn23)c1.Cl` (stereo unspecified): 2.866%. Still for that read-out and setting: under `CC(C)C(=O)N1CC[C@H]2N(C)CC[C@@]2(C(=O)Nc2cccnc2)CC1.O=C(O)C(F)(F)F.O=C(O)C(F)(F)F` stands 36.27%; under `COc1cccc(-c2cccc(N3CCC(N[C@@H]4CCOC4)CC3)c2)c1`, 96%. Same read-out and setting: under `CCS(=O)(=O)N1CCCC2(CCCN2Cc2cccc(F)c2)C1.O=C(O)C(F)(F)F` (stereo unspecified) stands 12.48%; under `Cc1noc([C@@H]2C[C@H]3CN(C(=O)C4CCN(C)CC4)C[C@H]3O2)n1.O=C(O)C(F)(F)F`, 33.07%.

Consider `CCO[C@H]1CO[C@@]2(CCCN(Cc3nc(C)cs3)C2)C1.O=C(O)C(F)(F)F`, for which, under “30 µM, 30.03 µM”, the “Percent Effect” value turned out to be 20.53%.

On to `O=C(Nc1cccc(N2CCN(CC3CC3)CC2)c1)N1CCCC1`, for which the “Percent Effect” value (30.3 µM, […]) was 55.96%.

For `COc1cccc(CN2CCCC3(CCN(C(=O)N4CCCC4)C3)C2)c1.O=C(O)C(F)(F)F` (stereo unspecified), the “Percent Effect” value (30.3 µM, […]) is recorded as 1.476%. Same read-out and setting: next, `COC(=O)C(C)N1CCCc2cc(OC)ccc2C1` (stereo unspecified): 8.236%; `O=c1[nH]ncc(NCCOc2ccc3c(c2)CCC3)c1Cl`: 53.95%.

`O=C(c1ccc(O)c(Cl)c1)N1C[C@@H](CN2CCCCCC2)[C@@H](CO)C1`: the “Percent Effect” value (30.3 µM, […]) is on record as -29.45%.
